Anthrax LF prot: inhibitors of Bacillus anthracis lethal factor protease. P15917. multiplex microsphere protease cleavage assay, LF. inhibition, % at 10 µM. 0.12% of 360,000 active. AID 588501; note: plate controls were buffer without enzyme for full effect and enzyme alone for no effect
BoNT-A LC inh2: BoNT A light chain protease inhibition; multiplex microsphere protease substrate cleavage, flow cytometry; inhibition, % at 10 µM; 0.17% of 360,000 active; AID 588499; note: plate controls were buffer without enzyme for full effect and enzyme alone for no effect
BoNT F protease: blocks Botulinum neurotoxin F light chain protease. Multiplex microsphere protease cleavage assay, flow cytometry. inhibition, % at 10 µM. 0.22% of 360,000 active. AID 588497; in the data active = inhibition above about 35%, passing the limit was not always enough; inconclusive = no clear call, values can overlap the other calls; note: plate controls were buffer without enzyme for full effect and enzyme alone for no effect
BJeLR lethal: kills HRASV12-expressing BJeLR cells. inhibition, % (concentration not given with the values). AID 1554. 0.17% of 300,000 active. BJeLR (HRASV12) viability, CellTiter-Glo ATP luminescence, 48 h; in the data active = inhibition above about 50%; inconclusive = no clear call, values can overlap the other calls
Bead autofluor: flagged as autofluorescent in microsphere protease counterscreen. compound autofluorescence counterscreen, microsphere flow cytometry; active compounds read high. fluorescence intensity (no concentration beside the values). 3.1% of 360,000 active. AID 624483; in the data active = fluorescence intensity above about 16000; inconclusive = no clear call, values can overlap the other calls
Starred values were filed as active, the others as inactive; ? = inconclusive; / = no result given. Hits are enriched below; roughly 3.5% of the tested compounds scored in any of these assays. Cut-off read from the data, not from the text of the source, unless noted: active = inhibition above about 30%; inconclusive = no clear call, values can overlap the other calls; inactive = below that.

SMILES	Anthrax LF prot	BoNT-A LC inh2	BoNT F protease	BJeLR lethal	Bead autofluor
COc1ccccc1/C=C/CN1CCSCC1	-3	-2	8	4	3463
Cc1cc(C)c(NC(=O)CCCN2CCN(C)CC2)c(C)c1	-3	0	-17	4	5051
O=C1N=C(N2CCCCC2)SC1=C1CCCC1	1	-1	-5	-6	8227
COC(=O)c1ccc(C(=O)N2CCCCCC2(C)C(=O)NC(C)C)cc1 (stereo unspecified)	-4	0	3	/	4018
Cc1cc(C)nc(N2CCC(C(=O)NCc3cccs3)CC2)n1	0	?	-4	-15	23240*
CC(=O)n1cc(C2C(=O)CC(C)(C)CC2=O)c2ccccc21	-2	3	6	-2	21921*
Clc1ccc(Cn2c(-c3cccnc3Cl)nc3ccccc32)cc1	-3	1	0	1	8232
COc1ccc(C(=O)CSc2nnc(-c3cc4ccccc4cc3O)n2Cc2ccco2)cc1	-4	-1	-6	17	23275*
COc1ccc(NC(=O)CSc2ncn(-c3ccccc3)n2)cc1Cl	-14	5	5	6	19084*
CC(NC(=O)c1cc(COc2ccc(-n3cncn3)cc2)on1)c1ccc(F)cc1 (stereo unspecified)	5	0	-1	/	2931
O=C(NCc1ccccc1CN1CCCC1)c1cc2cc(Cl)ccc2o1	-4	0	-3	/	3938
Cc1cc(C(=O)NNC(=O)c2cccs2)c(C)o1	-5	1	-5	/	6640
Clc1cccc(Oc2cnc3ccccc3n2)c1	-1	1	1	-2	16039
CC(=O)SCCC(=O)Nc1ccccc1	3	?	17	-1	17839*
CC(=O)C1=CCC(c2ccccc2Cl)N(S(=O)(=O)c2ccc(C)cc2)C1 (stereo unspecified)	-8	0	-2	/	4334
O=S(=O)(c1ccc(Cl)cc1)N1CCC(N2CCCCCC2)CC1	/	/	/	9	/
O=C(O)c1ccc2c(c1)C(=O)N(C(Cc1ccc(O)cc1)C(=O)O)C2=O (stereo unspecified)	-2	3	2	-3	21507*
CCN(C)C1CN(Cc2cn(Cc3cccc(C(F)(F)F)c3)nn2)S(=O)(=O)C1 (stereo unspecified)	-7	-1	-8	/	4181
Cc1ccc(-n2c(N)c(C(=O)N3CCN(C)CC3)sc2=S)cc1	-3	-1	-2	-11	21266*
O=CN/C=C/c1cccc(O)c1	-5	-1	-16	/	3524
CCCC1=C(C(=O)OCC)C2(C(=O)Nc3ccccc32)C(C#N)=C(N)O1 (stereo unspecified)	0	-1	-1	-4	22790*
Cc1nc(SC(C(=O)c2ccccc2)c2ccccc2)n[nH]1 (stereo unspecified)	0	4	5	3	20864*
CC(C)C[C@@H]1CN(CCCC[C@H]2CNC(=O)C(=O)N2CCC2CCCCC2)C(=O)C(=O)N1Cc1ccccc1	-5	-1	-5	/	6694
CC(=O)Nc1cccc(OCC(O)Cn2cnc3ccccc32)c1 (stereo unspecified)	-1	?	-4	2	22621*
Cc1ccc(C(=O)C(OC(=O)CNS(=O)(=O)c2ccccc2)c2ccccc2)cc1 (stereo unspecified)	-2	?	2	10	19423*
SMILES	Anthrax LF prot	BoNT-A LC inh2	BoNT F protease	BJeLR lethal	Bead autofluor
CCOc1ccc2[nH]c3c(N4CCN(c5ccccn5)CC4)ncnc3c2c1	-7	-10	-12	8	18129*
CCN(CC)c1ccc2cc(C(=O)NCc3ccc(F)cc3)c(=N)oc2c1	9	18	16	7	11232
CC(C)NC(=O)c1nc2ccccc2s1	-7	5	4	11	19111*
COC(=O)c1cn(C(=O)c2ccccc2F)nc1N	1	4	6	-6	21604*
O=C(NC(=S)Nc1ccc2c(c1)C(=O)c1ccccc1C2=O)c1ccc(F)cc1	/	/	/	3	/
C=Cc1ccc(CN2CCCN(Cc3ccc(Cl)cc3)S2(=O)=O)cc1	-10	0	-12	-6	4051
COc1ccc(N(CC(=O)N2CCc3ccccc3C2)S(C)(=O)=O)cc1OC	-1	-2	-7	-1	16881*
CCOc1ccc2c(C)c(C)c(=O)oc2c1OCC	-3	-2	-3	4	23673*
COc1ccc(OCc2cc(C(=O)NC(C)Cn3cncn3)no2)c(Cl)c1 (stereo unspecified)	5	0	2	-1	4951
CCOc1ccccc1-n1nnnc1SCc1nc2ccccc2s1	-3	-4	-8	4	17496*

Bioassay records as filed in PubChem.
